# Six1-Eya2 inh = blocks human Six1 binding to Eya2; Q15475+O00167; AlphaScreen GST-Six1/His-Eya2 binding, biochemical; active compounds read low; activity change, % (concentration not given with the values); 0.56% of 360,000 active; AID 651725; in the data active = activity change below about -65%; inconclusive = mostly about -30% to -63%
#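 Homogeneous AlphaScreen proximity assay pairing GST-Six1 with His-tagged Eya2 (added as 5X mix: 250 nM and 500 nM) in 50 mM Tris pH 8.0, 300 mM NaCl, 1 mM TCEP. Glutathione donor and nickel acceptor beads; 1 h, 37 °C, dark.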
# JMJD2A Tudor = JMJD2A Tudor domain (human) inhibition. O75164. AlphaScreen JMJD2A-Tudor / H3K4me3 peptide binding. Potency, µM (titrated, usually from 114 µM), usual class: inhibitors. 4.4% of 390,000 active; also: nearly all actives have a fitted effect of over 50% in size
# G9a inh = G9a (human) methyltransferase inhibition | Q96KQ7 | G9a H3K9 monomethylation, AlphaScreen, 2 h | Potency, µM (doses to about 102 µM), hits mostly inhibitors | 8.8% of 350,000 active | AID 504332; also: nearly all actives have a fitted effect of over 75% in size
# Target sequence (Q96KQ7 913-1193 limits assumed): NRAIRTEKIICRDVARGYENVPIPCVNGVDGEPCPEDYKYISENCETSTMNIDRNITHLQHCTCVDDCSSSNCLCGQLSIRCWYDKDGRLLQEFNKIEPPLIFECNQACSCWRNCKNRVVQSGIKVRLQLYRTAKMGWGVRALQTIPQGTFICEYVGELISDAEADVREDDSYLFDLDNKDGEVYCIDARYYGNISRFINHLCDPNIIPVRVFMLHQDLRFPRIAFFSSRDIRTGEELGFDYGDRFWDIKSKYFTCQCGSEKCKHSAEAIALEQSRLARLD
#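 Compounds were preincubated with 20 nM G9a for 15 min, after which biotinylated H3K9 peptide (500 nM) and SAM (20 uM) started a 2 h room-temperature reaction. Monomethylated product was quantified by antibody-based AlphaScreen chemiluminescence.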
# BAZ2B block = BAZ2B (human) inhibition; Potency, µM (doses to about 114 µM), usual class: inhibitors; Q9UIF8; 4.4% of 360,000 active; AlphaScreen BAZ2B-H3K14Ac peptide displacement; also: nearly all actives have a fitted effect of over 60% in size
#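 AlphaScreen displacement: compounds (up to 110uM) incubated 30 min at room temperature with a preformed 50 nM BAZ2B/50 nM biotinylated H3K14Ac peptide complex in PBS pH 7.4 with Tween-20. Donor and acceptor beads at 10 ug/mL final added, 20 min light-protected before reading.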
# HP1b chromo inh = HP1-beta chromodomain-methylated histone interaction inhibition | P83916 | AlphaScreen HP1-beta / biotin-H3K9me3 peptide binding | Potency, µM (highest dose often 114 µM), most hits filed as inhibitors | 0.56% of 390,000 active | AID 540317; also: nearly all actives have a fitted effect of over 70% in size
# Target sequence (P83916 whole entry, looked up): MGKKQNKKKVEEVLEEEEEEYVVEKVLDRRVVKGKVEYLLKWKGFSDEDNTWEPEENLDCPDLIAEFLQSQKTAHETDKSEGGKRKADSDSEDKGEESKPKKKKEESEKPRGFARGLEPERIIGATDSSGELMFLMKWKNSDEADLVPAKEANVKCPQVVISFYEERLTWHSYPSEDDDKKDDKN
#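 Compound inhibition of the preformed complex between 50 nM HP1-beta and 50 nM biotinylated H3K9me3 peptide was read by AlphaScreen. Buffer was PBS pH 7.4 with 0.01% Tween-20. Incubations ran 30 min at room temperature, with 10 ug/mL donor/acceptor beads.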
# CtBP-E1A inh = blocks the CtBP interaction with E1A; AlphaScreen GST-E1A/His-CtBP binding, 1536-well; active compounds read low; activity change, % (test concentration not listed); 0.49% of 340,000 active; AID 651724; in the data active = activity change below about -65%; inconclusive = mostly about -30% to -63%
#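 Protein mix (5X: 125 nM each GST-E1A, His-CtBP) was incubated with pinned compound 2 h at 37 deg C in dark, in 50 mM Tris pH 8.0 buffer with 300 mM NaCl. Glutathione donor and nickel acceptor beads followed; AlphaScreen signal read after 1 h.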
# Hits are given with their value; – = inactive; ? = inconclusive; · = no result given; [ ] = dose if it differs, or a comment. Shown are actives, neighbours in structure and some others; about 10% of the full set was active somewhere. Unless noted, calls follow the shape of the dose curve; as a rule, active = well fitted inhibition curve with a large enough effect; inconclusive = small, poorly fitted or top-dose-only effect; inactive = no such curve, though single readings can be large or run the other way.
SMILES,Six1-Eya2 inh,JMJD2A Tudor,G9a inh,BAZ2B block,HP1b chromo inh,CtBP-E1A inh
Cc1cccnc1CNC(=O)C1CCC(=O)N(CCc2cccc(F)c2)C1 (stereo not given),–,–,–,–,–,–
CC(=O)CSc1nnc2[nH]c(=O)cc(N)n12,·,–,–,–,–,·
Brc1ccc2ncnc(NCc3ccco3)c2c1,–,–,–,–,–,–
C#CCOCCOCCOCCNc1nc(N2CCN(C(=O)[C@H](CCC(=O)O)n3cc(CN)nn3)CC2)nc(N2CCN(C(=O)[C@H](CCC(=O)O)n3cc([C@@H](N)[C@H](C)CC)nn3)CC2)n1,–,79µM,·,·,–,–
COc1ccc(/C=N/Nc2nccnc2Cl)c(OC)c1,–,–[11.4 µM],·,?,–,·
Cc1nc2ccccc2c2oc(C(=O)N3CCC(N4CCCCC4)CC3)cc12,–,–,71µM,–,–,–
CN1C(=O)/C(=C/c2ccc(O)c([N+](=O)[O-])c2)N(C)C1=S,–,?,·,–,–,·
CCOC(=O)C1=C(O)C(=O)NC(c2ccccc2)=C(OC2CCCCC2)C1,–,–,50µM,–,–,–
N#Cc1nc(-c2ccc(F)cc2)oc1N1CCCCC1,–,?,13µM,?,?,–
S=c1[nH]cc(-c2ccccc2)[nH]1,–,25µM,–,–,–,·
CCCSc1nnc2c(n1)OC(CC)N(C(C)=O)c1ccccc1-2 (stereo not given),·,–,–,–,–,·
COC(=O)c1cc(OC)c(OC)cc1NC(=S)N1CCN(Cc2ccccc2)CC1,–,–,–,?,–,–
CN1CCN(Cc2c(O)ccc3cc(Br)ccc23)CC1,–,?,5µM,·,–,–
Cn1c(SCC(=O)N2CCOCC2)nnc1-c1cccc(NC(=O)c2ccccc2F)c1,–,–,?,–,–,–
COc1cc(C(=S)N2CCCC2)cc(OC)c1OC,–,–,39.8µM,–,–,–
Cc1ccc(NC(=O)CSCc2cc(=O)c3ccccc3[nH]2)c(C)c1,·,–,–,–,–,·
Cc1ccc(C)n1-c1ccc(C(=O)NN)cc1,–,50.1µM,–,–,–,–
S=c1[nH]nc(-c2cccnc2)n1-c1ccc2c(c1)OCCO2,–,25.1µM,31.6µM,–,–,–
CCOc1cc(S(=O)(=O)N2CCN(Cc3ccccc3)CC2)ccc1Br,–,–,–,–,–,–
COCCn1c(C)c(C)c2c(NCCc3ccccc3)ncnc21,–,18µM,28µM,28µM,?,·
O=C(Oc1ccccc1)N1CCC2(CCCN(c3ccccn3)C2)CC1,·,·,–[12.7 µM],·,·,·
C[N+]1(CC(O)COCC2COc3ccccc3O2)CCOCC1 (stereo not given),–,–,35.5µM,–,–,–
COc1ccc(NC(=O)CNC(c2ccccc2)c2ccccc2)cc1,–,20µM,·,79µM,?,·
CC(NC(=O)COC(=O)c1ccc[nH]c1=O)c1ccccc1 (stereo not given),–,–,·,·,–,–
COc1cc(C(=S)N2CCCC2)cc(OC)c1OS(=O)(=O)c1ccc(NC(C)=O)cc1,–,?,31.6µM,–,?,–
SMILES,Six1-Eya2 inh,JMJD2A Tudor,G9a inh,BAZ2B block,HP1b chromo inh,CtBP-E1A inh
CCOC(=O)CC1(C)NC(C(=O)O)C(C)(C)S1 (stereo not given),–,5µM,·,·,–,?
COCCNC(=O)CN(Cc1cccs1)C(=O)CCC(=O)Nc1nccs1,–,–,–,–,–,–
CC(=O)c1ccc(-c2ccc(C(=O)NC3CCCCCC3)o2)cc1,–,–,50.1µM,–,–,–
CN(C)C(=O)c1ccc(-c2cncnc2N2CCNCC2)cc1,·,·,–[0.501 µM],·,·,·
Cn1cccc1/C=N/NC(=O)c1ccccn1,–,?,3.2µM,35µM,–,–
Cc1cc(/C=c2/sc3nc4ccccc4n3c2=O)c(C)n1-c1ccccn1,–,?,?,–,–,–
Cc1cccc(N(CC(=O)NCC2CCCO2)C(=O)CNS(=O)(=O)c2ccc(Cl)cc2)c1 (stereo not given),–,–,–,–,–,–
